From PubChem BioAssay (NCI)
This is part of a sample that, as a whole, favours compounds with a hit. Of some 79,000 tested, about 15% had one in any assay. Activity calls are given as the source filed them. Rule as the data show it: active = growth inhibition above about 70%; inactive = the rest.

Columns and labels:
[1] = NCI Yeast Anticancer Drug Screen. Data for the rad52 strain (AID 147);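 also: 0% = growth of vehicle-treated control cultures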; conditions: S. cerevisiae rad52 mutant growth inhibition, active compounds read high
Summary of the method: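 Screen used a yeast mutant impaired in DNA repair. After compound exposure, growth was measured. Values reflect inhibition compared with vehicle-treated cells.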

[2] = NCI Yeast Anticancer Drug Screen. Data for the wt1 strain (AID 149);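 also: 0% = growth of vehicle-treated wt1 cultures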; conditions: S. cerevisiae wt1 strain (SPY 50644) growth inhibition, active compounds read high
Summary of the method: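 wt1 yeast, compound-treated; % growth inhibition vs vehicle control.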

[3] = NCI Yeast Anticancer Drug Screen. Data for the rad50EPP+ strain (AID 151);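 also: 0% = growth of vehicle-treated control cultures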; conditions: S. cerevisiae rad50 mutant strain, active compounds read high
Summary of the method: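 Exposing the rad50EPP+ strain to each compound, growth was compared with vehicle-only cultures to give inhibition.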

[4] = NCI Yeast Anticancer Drug Screen. Data for the mgt1 strain (AID 153); conditions: S. cerevisiae mgt1 mutant growth inhibition, active compounds read high
Summary of the method: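 Genetically defined yeast (mgt1) treated with compound; inhibition of growth expressed against vehicle-treated controls.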

[5] = NCI Yeast Anticancer Drug Screen. Data for the rad50 strain (AID 155);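 also: 0% = growth of vehicle-only cultures of the same strain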; conditions: S. cerevisiae rad50 strain growth inhibition, active compounds read high
Summary of the method: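 Genetically altered yeast (DNA repair pathway); compound treatment; growth inhibition vs vehicle ctrl.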

[6] = NCI Yeast Anticancer Drug Screen. Data for the mec2-1 strain (AID 157); conditions: S. cerevisiae mec2-1 strain, active compounds read high
Summary of the method: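 Readout is yeast growth inhibition, normalised to vehicle-treated controls, in the mec2-1 strain exposed to compound.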

[7] = NCI Yeast Anticancer Drug Screen. Data for the rad14 strain (AID 159);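 also: 0% = growth of vehicle-treated control cultures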; conditions: S. cerevisiae rad14 strain growth inhibition, active compounds read high
Summary of the method: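 Test compounds were applied to a repair-deficient yeast strain. Its growth was then compared with that of cultures given vehicle alone, and inhibition was expressed relative to those controls.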

[8] = NCI Yeast Anticancer Drug Screen. Data for the sgs1 mgt1 strain (AID 161);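 also: 0% = growth of cultures given vehicle only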; conditions: S. cerevisiae sgs1 mgt1 strain, active compounds read high
Summary of the method: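 Compounds are added to genetically altered yeast, and growth is compared with cultures given vehicle alone to give percent inhibition.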

[9] = NCI Yeast Anticancer Drug Screen. Data for the CLN2oe strain (AID 163);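 also: 0% = growth of vehicle-only control cultures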; conditions: S. cerevisiae CLN2oe strain, active compounds read high
Summary of the method: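 Values reflect how much compound exposure reduced yeast growth, referenced to vehicle-exposed cells. Assay organism is a strain with a defined genetic change affecting cell-cycle control.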

[10] = NCI Yeast Anticancer Drug Screen. Data for the cln2 rad14 strain (AID 165);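 also: 0% = growth equal to vehicle treated cultures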; conditions: S. cerevisiae cln2 rad14 strain, active compounds read high
Summary of the method: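 Relative to vehicle controls, growth inhibition of compound-treated cln2 rad14 yeast was recorded.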

[11] = NCI Yeast Anticancer Drug Screen. Data for the bub3 strain (AID 167); conditions: S. cerevisiae bub3 mutant strain, active compounds read high
Summary of the method: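 Yeast carrying a defined mutation is treated with each compound, and growth is compared with that of vehicle-exposed cells to give inhibition.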

[12] = NCI Yeast Anticancer Drug Screen. Data for the wt2 strain (AID 169);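 also: 0% = growth of vehicle-treated yeast cultures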; conditions: S. cerevisiae wt2 strain growth inhibition, active compounds read high
Summary of the method: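 Values express reduction in yeast growth under compound treatment, referenced to vehicle-treated cells.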

[13] = NCI Yeast Anticancer Drug Screen. Data for the mlh1 strain (AID 171);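 also: 0% = growth of vehicle-treated control cultures of the same strain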; conditions: S. cerevisiae mlh1 strain growth inhibition, active compounds read high
Summary of the method: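 Steps: expose the defined-mutant yeast strain to compound; expose a parallel culture to vehicle; measure growth; express compound effect as inhibition relative to the vehicle culture.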

[14] = NCI Yeast Anticancer Drug Screen. Data for the sgs1 strain (AID 173);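 also: 0% = growth of vehicle-only control cultures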; conditions: S. cerevisiae sgs1 mutant, active compounds read high
Summary of the method: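 Treat defined-mutant yeast with compound; measure growth; calculate inhibition relative to vehicle-treated cells.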

[15] = NCI Yeast Anticancer Drug Screen. Data for the mlh1 rad18 strain (AID 175); conditions: S. cerevisiae mlh1 rad18 strain growth inhibition, active compounds read high
Summary of the method: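 Test agents were incubated with a yeast strain of defined genotype (DNA damage repair defect). Inhibition of growth was derived by comparison with vehicle-exposed cultures.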

[16] = NCI Yeast Anticancer Drug Screen. Data for the rad18 strain (AID 177); conditions: S. cerevisiae rad18 mutant growth inhibition, active compounds read high
Summary of the method: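 A genetically defined yeast mutant impaired in DNA damage repair was treated with test compounds, then its growth was measured against cultures receiving vehicle alone.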

[17] = at 5.0 µM (retest, dose inferred, filed as 0.5)
[18] = at 50.0 µM (retest, dose inferred, filed as 5.0)

Measured: growth inhibition

COc1cc(C2c3cc4c(cc3[C@@H](Nc3ccc(N)cc3)C3COC(=O)[C@H]23)OCO4)cc(OC)c1O (stereo partly drawn)
inactive: [2]; at 1.2 µM -35% | [2]; at 3.7 µM 64% | [3]; at 1.2 µM -2% | [3]; at 3.7 µM 12% | [3]; at 11.0 µM 63% | [4]; at 1.2 µM -16% | [4]; at 3.7 µM 66% | [6]; at 1.2 µM 14% | [7]; at 1.2 µM 2% | [7]; at 33.0 µM 37% | [8]; [17] 18% | [9]; at 1.2 µM 0% | [9]; at 3.7 µM 62% | [9]; at 33.0 µM 41% | [10]; [17] 20% | [11]; at 1.2 µM -33% | [11]; at 3.7 µM 55% | [11]; [17] 22% | [12]; at 1.2 µM -1% | [12]; at 3.7 µM 42% | [13]; at 1.2 µM -4% | [14]; at 1.2 µM 16% | [16]; at 1.2 µM -11%
active: [1]; at 1.2 µM 92% | [1]; at 3.7 µM 92% | [1]; at 11.0 µM 95% | [1]; at 33.0 µM 92% | [1]; at 100.0 µM 87% | [2]; at 11.0 µM 95% | [2]; at 33.0 µM 94% | [2]; at 100.0 µM 88% | [3]; at 33.0 µM 85% | [3]; at 100.0 µM 89% | [4]; at 11.0 µM 94% | [4]; at 33.0 µM 95% | [4]; at 100.0 µM 90% | [5]; at 1.2 µM 91% | [5]; at 3.7 µM 95% | [5]; [17] 92% | [5]; at 11.0 µM 95% | [5]; at 33.0 µM 94% | [5]; [18] 95% | [5]; at 50.0 µM 82.8% | [5]; at 100.0 µM 88% | [6]; at 3.7 µM 89% | [6]; [17] 70% | [6]; at 11.0 µM 95% | [6]; at 33.0 µM 93% | [6]; [18] 96% | [6]; at 50.0 µM 90% | [6]; at 100.0 µM 88% | [7]; at 3.7 µM 71% | [7]; at 11.0 µM 95% | [7]; at 100.0 µM 92% | [8]; [18] 94% | [8]; at 50.0 µM 85.3% | [9]; at 11.0 µM 92% | [9]; at 100.0 µM 88% | [10]; [18] 90% | [10]; at 50.0 µM 85.9% | [11]; at 11.0 µM 92% | [11]; at 33.0 µM 85% | [11]; [18] 93% | [11]; at 50.0 µM 84.8% | [11]; at 100.0 µM 85% | [12]; at 11.0 µM 92% | [12]; at 33.0 µM 94% | [12]; at 100.0 µM 93% | [13]; at 3.7 µM 74% | [13]; at 11.0 µM 93% | [13]; at 33.0 µM 93% | [13]; at 100.0 µM 90% | [14]; at 3.7 µM 77% | [14]; at 11.0 µM 92% | [14]; at 33.0 µM 94% | [14]; at 100.0 µM 88% | [15]; [17] 70% | [15]; [18] 94% | [15]; at 50.0 µM 85.9% | [16]; at 3.7 µM 72% | [16]; at 11.0 µM 93% | [16]; at 33.0 µM 93% | [16]; at 100.0 µM 85%
